DT40 TDP1 CPT: DT40-hTDP1 cell growth loss with CPT; Potency, µM (highest dose often 46.2 µM), for inactives: top-dose activity change, negative = growth inhibition, usual class: inhibitors; chicken DT40 Tdp1-/-;hTDP1 cells + 20 nM CPT, ATP luminescence, 48 h; AID 686979; 12% of 420,000 active; also: nearly all actives have a fitted effect of over 55% in size
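Chicken DT40 Tdp1-/- cells complemented with human TDP1, 400 cells/well, exposed to compounds plus 20 nM camptothecin for at least 48 h at 37 C; viability read as ATP content by CellTiter-Glo luminescence.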
DT40 TDP1 no CPT: qHTS for Inhibitors of human tyrosyl-DNA phosphodiesterase 1 (TDP1): qHTS in cells in absence of CPT; DT40 Tdp1-/- hTDP1 cells, no CPT, ATP luminescence, 48 h; 15% of 420,000 active; Potency, µM (highest dose often 46.2 µM), for inactives: top-dose activity change, negative = growth inhibition, actives largely listed as inhibitors; also: nearly all actives have a fitted effect of over 55% in size
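Camptothecin absent (DMSO only). Human TDP1-complemented DT40 knockout cells, 400 cells/well, 37 °C for minimum 48 hr; ATP measured via CellTiter-Glo, 30 min dark incubation, luminescence.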
KAT2A inh: inhibitors of human GCN5L2 histone acetyltransferase; Q92830; GCN5L2 HAT assay, ThioGlo1 CoA-SH fluorescence; Potency, µM (doses to about 58.9 µM), inactives show top-dose activity change, negative = inhibition, hits mostly inhibitors; 0.21% of 390,000 active
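Compounds, pin-transferred from DMSO stocks, meet 20nM GCN5L2 for 15 min before the reaction begins with H3(1-25) peptide (75uM) and acetyl-CoA (70uM). Thiol-reactive ThioGlo1 reports CoA release over 20 min at room temperature.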
PLK1 PBD inh: PLK1 (human) polo-box domain binding inhibition | Potency, µM, inactives show max response, negative = inhibition, usual class: inhibitors | 2.8% of 360,000 active | P53350 | Plk1 PBD binding of FITC phosphopeptide, fluorescence polarization; also: series mostly up to about 57 µM; nearly all actives have a fitted effect of over 65% in size
VDR inh: blocks the human vitamin D receptor. Potency, µM, inactives show max response, negative = inhibition, most hits filed as inhibitors. 0.93% of 400,000 active. P11473. VDR-SRC2-3 peptide fluorescence polarization, 2 h
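Fluorescence polarization assay measuring small-molecule disruption of VDR binding to the coregulator peptide SRC2-3. Compounds were pin-transferred (23 nl) into the reagent mix and incubated 2 h at room temperature before reading.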
TDP1 block: TDP1 (human) enzyme inhibition; recombinant TDP1, AlphaScreen DNA substrate cleavage; Potency, µM (doses to about 130 µM), without a hit: at the top dose activity change, negative = inhibition, usual class: inhibitors; 0.28% of 350,000 active; AID 485290; also: nearly all actives have a fitted effect of over 40% in size
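Signal: AlphaScreen proximity between streptavidin donor and anti-FITC acceptor beads on intact substrate. Reaction: Tdp1 1 nM, substrate 15 nM final, 5 min RT after 15 min compound preincubation.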
Active calls of the source: *; ? = inconclusive; . = no result given; [ ] = dose if it differs, or a comment. Rows were chosen to be rich in hits. Some 18% of all compounds tested hit in one or more screens of this group. Calls follow the shape of the dose curve; as a rule, active = well fitted curve in the direction sought with a large enough effect; inconclusive = small, poorly fitted or top-dose-only effect, or another doubt; inactive = no such curve, though single readings can be large; an effect the other way counts as inactive or inconclusive. % is scaled to controls: 0 for no effect and ±100 for the full control effect; potency is read from the fitted curve at half-maximal effect.

SMILES | DT40 TDP1 CPT | DT40 TDP1 no CPT | KAT2A inh | PLK1 PBD inh | VDR inh | TDP1 block
Nc1ccc2nc(-c3ccc(Cl)cc3)[nH]c2c1 | 2.91µM* | 4.61µM* | ? | 0.4% | 1.5% | 5.9%
CCC(C)NC(=O)CSc1nnc(-c2cc(-c3cccs3)nc3ccccc23)o1 (centres undefined) | ? | 18.4µM* | -6.3% | -6.6% | -3.6% | -1.0%
CC(C)Cn1nc(NC(=O)c2cccs2)c2cc3ccccc3nc21 | ? | 8.2µM* | -20.3% | -18.3% | -27.8% | -12.3%
CCC1(c2ccc(Cl)cc2)NC(=O)N(CC(=O)NCc2ccc(F)cc2)C1=O (centres undefined) | ? | 16.4µM* | 0.1% | 0.2% | -0.2% | 5.8%[0.0935 µM]
O=C(CCNC(=O)C1CCN(S(=O)(=O)c2ccc(F)cc2)CC1)NCc1ccncc1 | -0.6% | 25.7% | -5.9% | -14.9% | -19.6% | -1.0%
NC1=NC(=O)C(c2ccccc2)(c2ccccc2)S1 | -2.8% | ? | . | 0.9% | 0.5% | .
O=C(Nc1ccc(C(=O)N2CCN(c3ccccc3)CC2)cc1)c1nsc2ccccc12 | ? | ? | -13.2% | . | 6.5% | 5.4%
CCOC(=O)Nc1oc2ccccc2c(=O)c1C | -0.2% | -5.1% | -1.8% | 1.8% | -1.9% | 4.2%
CCC(CO)Oc1cc(NCc2ccc(OC)cc2)c2ncn(C(C)C)c2c1 (centres undefined) | ? | ? | 2.3% | 2.4% | -22.6% | 4.9%
CCC1CN(C(=O)N2CCC(C(=O)Nc3cc(C)ccc3C)CC2)c2ccccc2O1 (centres undefined) | 13µM* | 13µM* | -25.6% | . | 1.4% | 6.5%
CC(=O)Nc1sc2c(c1C#N)CCC(C)C2 (centres undefined) | 26.2% | ? | 2.4% | -15.5% | -6.6% | -3.5%
O=C(Nc1ccccc1)N1CCN(S(=O)(=O)c2ccccc2)CC1 | 8.2% | 2.2% | -18.2% | -20.6% | -7.5% | 6.2%
CCOC(=O)c1c(-c2ccccc2)oc2ccc(OCC(O)CN(C)C)cc12 (centres undefined) | ? | 23.1µM* | -12.9% | 2.5% | 12.5% | .
COc1ccccc1NC(=O)c1c(NCc2ccc(OC)c(OC)c2OC)sc2c1CCC2 | ? | 23.1µM* | -1.9% | . | -2.2% | 0.9%
CCCc1nn(C)c2c(=O)[nH]c(-c3cc(S(=O)(=O)N4CCN(C)CC4)ccc3OCC)nc12 | -7.6% | -11.7% | 0.4% | -5.2% | ? | 7.1%
O=C(Nc1nnc(SCc2cccnc2)s1)C1CC(=O)N(c2ccccc2)C1 (centres undefined) | -8.4% | -0.7% | -0.9% | -8.8% | 5.6% | 4.5%
Cc1cccc(C)c1N/C=C/c1onc(C)c1[N+](=O)[O-] | -17.5% | -21.2% | . | -8.1% | 4.6% | 3.1%
CCc1nn(C(C)C(=O)N2CCN(c3ccccc3)CC2)c(=O)c2cc3occc3n12 (centres undefined) | ? | -18.3% | 1.7% | -5.9% | 5.8% | 1.6%
COc1cc(/C=C/C(=O)c2ccc3c(c2)OCCO3)cc(Br)c1OCC(=O)N(C)C | 8.2µM* | 7.31µM* | -6.4% | -2.0% | ? | 8.3%
C[C@H](CO)N1C[C@H](C)[C@@H](CN(C)S(=O)(=O)c2cn(C)cn2)Oc2ccc(NC(=O)Cn3cnnn3)cc2C1=O | 5.2% | 8.1% | -2.2% | 0.7% | -11.8% | 0.7%
COc1cccc(-c2cnc(C(O)c3cc(C)c(OC)c(C)c3)[nH]2)c1 (centres undefined) | -16.0% | ? | . | -10.1% | . | .
CC1(C)C2([N+](=O)[O-])CN3CC1([N+](=O)[O-])CN(C2)C3c1ccccc1 (centres undefined) | 11.1% | -4.4% | -5.3% | 2.8% | -19.6% | 0.0%
Cn1c(/C=C/c2ccc(Br)cc2)c([N+](=O)[O-])c(=O)n(C)c1=O | 8.2µM* | 11.6µM* | 0.7% | -7.4% | 50.1µM* | .
CCN1C(=O)[C@H]2[C@@H](c3ccc(-c4ccc(Cl)c(Cl)c4)cc3)N3CCCC[C@@]3(C(=O)OC)[C@H]2C1=O | 10.3µM* | 6.51µM* | -4.3% | 6.2% | -6.8% | 4.0%

From PubChem BioAssay
